MCF10A rerep: A quantitative high throughput screen for small molecules that induce DNA re-replication in MCF 10a normal breast cells; MCF 10A DNA re-replication, Hoechst nuclear intensity, 48 h; Potency, µM (top dose mostly 46.1 µM), without a hit: top-dose activity, positive = re-replication, usual class: activators; 2.9% of 350,000 active; AID 624296, 2012; also: % of control where 0% means no effect; nearly all actives have a fitted effect of over 50% in size
SW480 rereplic: A quantitative high throughput screen for small molecules that induce DNA re-replication in SW480 colon adenocarcinoma cells | 1.8% of 340,000 active | AID 624297, 2012 | SW480 DNA re-replication, Hoechst DNA content imaging, 48 h | Potency, µM (top dose mostly 46.1 µM), inactives show at the top dose re-replication activation, most hits filed as activators; also: % of control where 0% means no effect; nearly all actives have a fitted effect of over 55% in size
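Compounds, transferred as 23 nL by pin tool, were incubated with cells for 48 hr; DNA content per nucleus was then quantified by Hoechst staining and fluorescence plate imaging.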
HT1080NT lethal: qHTS for induction of synthetic lethality in tumor cells producing 2HG: qHTS for the HT-1080-NT fibrosarcoma cell line. HT-1080-NT fibrosarcoma viability, CellTiter-Glo ATP luminescence, 48 h. Potency, µM (series often up to 46.1 µM), for the others: at the highest dose activity, negative = less viability, most hits filed as cytotoxic. 1.6% of 360,000 active. AID 686970, 2013;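 also: NT is the 2HG producing partner of a matched IDH1 knockdown line; 0% = DMSO-treated cells and -100% = media-only wells without cells; nearly all actives have a fitted effect of over 55% in size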
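750 cells/well, RPMI + 5% FBS; 2 h settle, compound pin-transfer, 48 h at 37 degrees C. CellTiter-Glo 10 min RT, luminescence. Normalized to DMSO and media-only wells.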
HT1080 IDH1KD tx: qHTS for induction of synthetic lethality in tumor cells producing 2HG: qHTS for the HT-1080-IDH1KD cell line; HT-1080 IDH1 knockdown viability, ATP luminescence, 48 h; Potency, µM (top dose mostly 46.1 µM), without a hit: top-dose activity, negative = toxicity, actives largely listed as cytotoxic; 2% of 360,000 active;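 also: 0% = DMSO wells and -100% = cell-free medium wells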
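Luminescent ATP read-out (CellTiter-Glo, 10 min at room temperature) after 48 h compound exposure at 37 °C gave viability of IDH1-knockdown HT-1080 cells. Activity was normalised to DMSO and cell-free wells, then fitted as concentration-response curves.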
KB-3-1 tox: qHTS assay for MDR1-selective chemotherapeutics: Primary screen using the parental adenocarcinoma cell KB-3-1. KB-3-1 viability, CellTiter-Glo ATP luminescence, 72 h. Potency, µM (top dose mostly 46.1 µM), usual class: cytotoxic. 1.4% of 400,000 active; also: % is scaled to controls: 0 for no effect and ±100 for the full control effect; nearly all actives have a fitted effect of over 60% in size
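Viability of parental KB-3-1 cells, measured by CellTiter-Glo luminescence, followed a 72 h incubation at 37 °C with pinned compounds in phenol-red-free DMEM containing 10% FBS.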
KB-V1 cytotox: qHTS assay for MDR1-selective chemotherapeutics: Primary screen using the drug-selected MDR subline cells KB-V1. KB-V1 MDR cells viability, CellTiter-Glo, 72 h. Potency, µM (doses to about 46.1 µM), most hits filed as cytotoxic. AID 1347076, 2019. 3.4% of 400,000 active; also: % is scaled to controls: 0 for no effect and ±100 for the full control effect; nearly all actives have a fitted effect of over 60% in size
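Luminescent ATP read-out (CellTiter-Glo, 10 min) measures survival of drug-selected KB-V1 MDR cells after 72 h, 37 degrees C compound exposure. Medium: phenol-red-free DMEM, 10% FBS. Values from fitted concentration-response curves.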
* marks the source's active call; other numbers are inactive results; i = inactive; ? = inconclusive; / = no result given; ! = not active in a repeat; [ ] = dose if it differs, or a comment. In the library only some 7.9% were active in any assay of this set; here they are far more common. Calls follow the shape of the dose curve; as a rule, active = well fitted curve in the direction sought with a large enough effect; inconclusive = small, poorly fitted or top-dose-only effect, or another doubt; inactive = no such curve, though single readings can be large; an effect the other way counts as inactive or inconclusive. Potency is read from the fitted curve at half-maximal effect.

SMILES	MCF10A rerep	SW480 rereplic	HT1080NT lethal	HT1080 IDH1KD tx	KB-3-1 tox	KB-V1 cytotox
CCOc1ccccc1C1CC(=O)Nc2cc(C)c(C)cc21 (configuration not stated)	?	18.4µM*	?	14.6µM*	?	8.2µM*
O=C(NC(Cc1ccccc1)C(=O)O)/C(=C\c1ccc(Cl)cc1)NC(=O)c1ccco1 (configuration not stated)	-7.1%	-0.9%	5.7%	4.5%	/	/
CCOc1ccccc1NC(=O)CSc1ccc2nc(-c3ccccc3)cn2n1	/	/	/	/	i	i
Cc1ccc2ccc[n+](Cc3ccccc3)c2c1	3.5%	11.2%	0.0%	-8.1%	5.17µM*	i
COc1ccc(Cc2noc(-c3ccc(OC)c(OC)c3)n2)cc1OC	?	?	-21.6%	-22.5%	i	11.6µM*
CC1CCN(CCCCOc2ccc(Br)cc2)CC1	?	2.3%	-6.7%	-12.1%	i	i
CCOC(=O)CNC(=O)C(Cc1ccccc1)NS(=O)(=O)c1cccs1 (configuration not stated)	20.6µM*	1.0%	-4.7%	-3.2%	i	i
Cc1ccc(Oc2ccc(C(=O)NCc3ccncc3)cc2)cc1	2.4%	1.9%	?	?	i	20.6µM*
CCCc1cc(NCCOCCO)n2c(nc3ccccc32)c1C#N	/	/	-7.9%	-7.1%	i	i
COc1cc(/C=N/OCC(=O)NC23CC4CC(CC(C4)C2)C3)ccc1OCc1ccccc1	20.6µM*	?	-24.8%	?	?	?
CCN(CC)CCCNc1nc2cc(OC)c(OC)cc2c2nc(-c3cccnc3)nn12	?	?	-2.8%	-1.0%	i	?
COc1ccc(C(=O)Nc2ccc(S(=O)(=O)N3CCc4ccccc43)cc2)cc1	?	6.5%	-3.0%	?	2.91µM*	2.59µM*
CN1CCN(c2ncnc3c2ncn3[C@H]2CN(Cc3ccccc3)C[C@@H](CO)O2)CC1	/	/	2.6%	13.9%	i	i
O=C(c1cccs1)n1nc(-c2ccccc2)nc1NCc1ccc(F)cc1	72.2%	1.3%	16.9%	-10.7%	?	13µM*
COc1ccc(N2CCN(C(=O)CCNS(=O)(=O)c3ccc(Br)s3)CC2)cc1	2.5%	-4.8%	-3.1%	-2.1%[9.24 µM]	?	13µM*
O=C(CCCCCn1c(=S)[nH]c2ccc(N3CCOCC3)cc2c1=O)NCc1ccccc1	21.9%	-2.5%	3.2%	19.1%	i	i
CCOc1ccccc1CN1C(=O)c2ccccc2C1C(=O)NC1CCCCCC1 (configuration not stated)	/	/	/	/	?	i
CCOC(=O)c1cc(C(=O)NN)c(C)nc1C	6.7%	?	3.2%	16.7%	i	i
CCOC(=O)c1c(NC(=O)c2ccc(S(=O)(=O)N3CCC(C)CC3)cc2)sc2c1CCN(CC)C2	/	/	/	/	i	i
COc1cc(CNCc2ccccn2)ccc1OCC(=O)NC1CCCCC1	-0.4%	-67.1%	8.1%	-8.5%	i	20.6µM*
Cc1cccc(N/C(=N/S(=O)(=O)c2ccccc2)c2ccccc2)n1	-0.8%	-2.2%	17.0%	6.7%	i	i
CCOC(=O)N1CCc2c(sc3c2c(=O)n(-c2ccc(Cl)cc2)c(=O)n3CC(=O)Nc2ccccc2)C1	/	/	/	/	i	i
CC(=O)O[C@H]1C(=O)[C@@]2(C)[C@H]([C@H](OC(=O)c3ccccc3)[C@]3(O)C[C@H](OC(=O)[C@H](O)[C@@H](NC(=O)c4ccccc4)c4ccccc4)C(C)=C1C3(C)C)[C@]1(OC(C)=O)CO[C@@H]1C[C@@H]2O	?	2.59µM*	?	0.0082µM*	0.0461µM*!	13µM*!
CCNC(=S)N(Cc1cccs1)Cc1cc2cc(OCC)ccc2[nH]c1=O	-6.3%	-4.9%	3.6%	10.8%	i	11.6µM*
O=C1N/C(=N\N=C\c2cccs2)SC1Cc1ccc(Cl)cc1Cl (configuration not stated)	20.7%	-82.3%	?	?	7.31µM*	?
SMILES	MCF10A rerep	SW480 rereplic	HT1080NT lethal	HT1080 IDH1KD tx	KB-3-1 tox	KB-V1 cytotox
CCOC(=O)CN1N=C(/C=C/c2ccc(C(C)C)cc2)CCC1=O	2.0%	-5.4%	-7.9%	-11.1%	7.31µM*	2.31µM*
CCc1c(C(=O)NCCc2ccc(OC)c(OC)c2)[nH]c(C)c1C(C)=O	19.4%	-0.5%	?	?	i	14.6µM*
CCOC(=O)CSc1nc2ccc(NC(=O)c3ccc(Cl)cc3)cc2s1	/	/	/	/	i	i
CC(CC(=O)N1CCN(c2cccc(Cl)c2)CC1)S(=O)(=O)c1ccc2c(c1)NC(=O)CO2 (configuration not stated)	-6.3%	14.9%	-4.3%	-4.1%	?	i
Cc1cccc(/C=C2/S/C(=N/N=C3\CC4CCC3(C)C4(C)C)NC2=O)c1 (configuration not stated)	?	12.7%	-2.5%	-2.1%[9.24 µM]	?	20.6µM*
CCCCn1c(-c2ccc(Br)cc2F)nc2c1c(=O)[nH]c(=O)n2CC(C)C	18.4µM*	1.4%	?	-24.4%	i	i
CCCCCn1c(=O)[nH]c2cc(C(=O)NCc3ccc(C)cc3)ccc2c1=O	/	/	/	/	i	i
O=C1NC[C@H](c2ccccc2)OC(=O)[C@H](Cc2ccc(F)cc2)CC/C=C/C[C@H]1CC(=O)N(CCO)Cc1ccccc1	?	?	25.9µM*	/	?	?
O=C(/C=C/c1ccc(Br)cc1)NC(=S)NNC(=O)c1ccco1	?	?	16.4µM*	14.6µM*	i	i
CCN1CC(CCN2CCOCC2)C(c2ccccc2)(c2ccccc2)C1=O (configuration not stated)	-0.1%	-2.3%	/	/	/	/
O=C(N/N=C/c1ccccn1)c1ccc(Cl)cc1	?	4.11µM*	-21.0%	?	i	i

High-throughput results: PubChem BioAssay, National Center for Advancing Translational Sciences (NCATS)
